Experimental data reported in the supplement of paper PMC4466140.

Target: CaNbp2
Assay: SPOT peptide array binding signal intensity (averaged, normalized) (arbitrary units (background-subtracted, floor 0; scale differs between SH3 domains)); higher = stronger binding of the SH3 domain to the peptide
How it was run: (§1)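 Detection of bound protein relied on anti-GST antibody, an HRP anti-mouse secondary and luminol, with imaging and quantification in Genespotter. The bound protein was GST-fused SH3 domains from four yeast species, incubated at 10 μg/ml overnight at 4°C in TBS-based blocking buffer on cellulose membranes carrying synthetic 15-mer peptides with cysteines replaced by serines. Binding signal is normalized, background-subtracted spot intensity averaged over replicates, in arbitrary units that differ between domains.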

Binder	SPOT peptide array binding signal intensity
LPPPPPPPPPPPLPQ	10
KKIRLIFTYPSTVGR	966

Target: CaRvs167
Assay: as above
How it was run: as §1

Binder	SPOT peptide array binding signal intensity
LPPPPPPPPPPPLPQ	≤ 0
KKIRLIFTYPSTVGR	274

Target: CaRvs167-3
Assay: as above
How it was run: as §1

Binder	SPOT peptide array binding signal intensity
LPPPPPPPPPPPLPQ	0.5
KKIRLIFTYPSTVGR	2180

Target: CaSho1
Assay: as above
How it was run: as §1

Binder	SPOT peptide array binding signal intensity
LPPPPPPPPPPPLPQ	4.5
KKIRLIFTYPSTVGR	1570

Target: CaSla1-D1-D2
Assay: as above
How it was run: as §1

Binder	SPOT peptide array binding signal intensity
LPPPPPPPPPPPLPQ	5.5
KKIRLIFTYPSTVGR	21

Target: CaSla1-D3
Assay: as above
How it was run: as §1

Binder	SPOT peptide array binding signal intensity
LPPPPPPPPPPPLPQ	0.5
KKIRLIFTYPSTVGR	487

Target: ScAbp1
Assay: as above
How it was run: as §1

Binder	SPOT peptide array binding signal intensity
LPPPPPPPPPPPLPQ	2.5
KKIRLIFTYPSTVGR	15

Target: ScBbc1
Assay: as above
How it was run: as §1

Binder	SPOT peptide array binding signal intensity
LPPPPPPPPPPPLPQ	2.5
KKIRLIFTYPSTVGR	4.75

Target: ScBem1-D1
Assay: as above
How it was run: as §1

Binder	SPOT peptide array binding signal intensity
LPPPPPPPPPPPLPQ	≤ 0
KKIRLIFTYPSTVGR	19

Target: ScBzz1-D1
Assay: as above
How it was run: as §1

Binder	SPOT peptide array binding signal intensity
LPPPPPPPPPPPLPQ	16
KKIRLIFTYPSTVGR	23

Target: ScBzz1-D2
Assay: as above
How it was run: as §1

Binder	SPOT peptide array binding signal intensity
LPPPPPPPPPPPLPQ	2
KKIRLIFTYPSTVGR	325

Target: ScCyk3
Assay: as above
How it was run: as §1

Binder	SPOT peptide array binding signal intensity
LPPPPPPPPPPPLPQ	0.5
KKIRLIFTYPSTVGR	210

Target: ScFus1
Assay: as above
How it was run: as §1

Binder	SPOT peptide array binding signal intensity
LPPPPPPPPPPPLPQ	≤ 0
KKIRLIFTYPSTVGR	3720

Target: ScHof1
Assay: as above
How it was run: as §1

Binder	SPOT peptide array binding signal intensity
LPPPPPPPPPPPLPQ	9.25
KKIRLIFTYPSTVGR	1.75

Target: ScHse1
Assay: as above
How it was run: as §1

Binder	SPOT peptide array binding signal intensity
LPPPPPPPPPPPLPQ	23
KKIRLIFTYPSTVGR	1750

Target: ScLsb1
Assay: as above
How it was run: as §1

Binder	SPOT peptide array binding signal intensity
LPPPPPPPPPPPLPQ	0.5
KKIRLIFTYPSTVGR	32

Target: ScLsb2
Assay: as above
How it was run: as §1

Binder	SPOT peptide array binding signal intensity
LPPPPPPPPPPPLPQ	≤ 0
KKIRLIFTYPSTVGR	5

Target: ScLsb3
Assay: as above
How it was run: as §1

Binder	SPOT peptide array binding signal intensity
LPPPPPPPPPPPLPQ	54
KKIRLIFTYPSTVGR	389

Target: ScLsb4
Assay: as above
How it was run: as §1

Binder	SPOT peptide array binding signal intensity
LPPPPPPPPPPPLPQ	1.5
KKIRLIFTYPSTVGR	60

Target: ScMyo3
Assay: as above
How it was run: as §1

Binder	SPOT peptide array binding signal intensity
LPPPPPPPPPPPLPQ	1930
KKIRLIFTYPSTVGR	4

Target: ScMyo5
Assay: as above
How it was run: as §1

Binder	SPOT peptide array binding signal intensity
LPPPPPPPPPPPLPQ	933
KKIRLIFTYPSTVGR	5

Target: ScNbp2
Assay: as above
How it was run: as §1

Binder	SPOT peptide array binding signal intensity
LPPPPPPPPPPPLPQ	16
KKIRLIFTYPSTVGR	744

Target: ScPex13
Assay: as above
How it was run: as §1

Binder	SPOT peptide array binding signal intensity
LPPPPPPPPPPPLPQ	41.8
KKIRLIFTYPSTVGR	14.5

Target: ScRvs167
Assay: as above
How it was run: as §1

Binder	SPOT peptide array binding signal intensity
LPPPPPPPPPPPLPQ	≤ 0
KKIRLIFTYPSTVGR	26.2

Target: ScSho1
Assay: as above
How it was run: as §1

Binder	SPOT peptide array binding signal intensity
LPPPPPPPPPPPLPQ	≤ 0
KKIRLIFTYPSTVGR	2150

Target: ScSla1-D1-D2
Assay: as above
How it was run: as §1

Binder	SPOT peptide array binding signal intensity
LPPPPPPPPPPPLPQ	16.5
KKIRLIFTYPSTVGR	83.5

Target: ScSla1-D3
Assay: as above
How it was run: as §1

Binder	SPOT peptide array binding signal intensity
LPPPPPPPPPPPLPQ	≤ 0
KKIRLIFTYPSTVGR	57.8

Target: SpAbp1-D1
Assay: as above
How it was run: as §1

Binder	SPOT peptide array binding signal intensity
LPPPPPPPPPPPLPQ	3
KKIRLIFTYPSTVGR	132

Target: SpBbc1
Assay: as above
How it was run: as §1

Binder	SPOT peptide array binding signal intensity
LPPPPPPPPPPPLPQ	0.5
KKIRLIFTYPSTVGR	41

Target: SpBzz1-D1
Assay: as above
How it was run: as §1

Binder	SPOT peptide array binding signal intensity
LPPPPPPPPPPPLPQ	4870
KKIRLIFTYPSTVGR	133

Target: SpBzz1-D2
Assay: as above
How it was run: as §1

Binder	SPOT peptide array binding signal intensity
LPPPPPPPPPPPLPQ	7.5
KKIRLIFTYPSTVGR	0.5

Target: SpCyk3
Assay: as above
How it was run: as §1

Binder	SPOT peptide array binding signal intensity
LPPPPPPPPPPPLPQ	≤ 0
KKIRLIFTYPSTVGR	92

Target: SpHof1
Assay: as above
How it was run: as §1

Binder	SPOT peptide array binding signal intensity
LPPPPPPPPPPPLPQ	≤ 0
KKIRLIFTYPSTVGR	315

Target: SpHof1-2
Assay: as above
How it was run: as §1

Binder	SPOT peptide array binding signal intensity
LPPPPPPPPPPPLPQ	≤ 0
KKIRLIFTYPSTVGR	91

Target: SpHof1-3
Assay: as above
How it was run: as §1

Binder	SPOT peptide array binding signal intensity
LPPPPPPPPPPPLPQ	0.5
KKIRLIFTYPSTVGR	872

Target: SpHse1
Assay: as above
How it was run: as §1

Binder	SPOT peptide array binding signal intensity
LPPPPPPPPPPPLPQ	2.25
KKIRLIFTYPSTVGR	910

Target: SpLsb1
Assay: as above
How it was run: as §1

Binder	SPOT peptide array binding signal intensity
LPPPPPPPPPPPLPQ	≤ 0
KKIRLIFTYPSTVGR	2

Target: SpLsb4
Assay: as above
How it was run: as §1

Binder	SPOT peptide array binding signal intensity
LPPPPPPPPPPPLPQ	≤ 0
KKIRLIFTYPSTVGR	210

Target: SpMyo1
Assay: as above
How it was run: as §1

Binder	SPOT peptide array binding signal intensity
LPPPPPPPPPPPLPQ	1520
KKIRLIFTYPSTVGR	14

Target: SpNbp2
Assay: as above
How it was run: as §1

Binder	SPOT peptide array binding signal intensity
LPPPPPPPPPPPLPQ	2
KKIRLIFTYPSTVGR	1780

Target: SpPex13
Assay: as above
How it was run: as §1

Binder	SPOT peptide array binding signal intensity
LPPPPPPPPPPPLPQ	≤ 0
KKIRLIFTYPSTVGR	24

Target: SpRvs167
Assay: as above
How it was run: as §1

Binder	SPOT peptide array binding signal intensity
LPPPPPPPPPPPLPQ	5.33
KKIRLIFTYPSTVGR	21

Target: SpSla1-D1-D2
Assay: as above
How it was run: as §1

Binder	SPOT peptide array binding signal intensity
LPPPPPPPPPPPLPQ	3
KKIRLIFTYPSTVGR	5

Target: SpSla1-D3
Assay: as above
How it was run: as §1

Binder	SPOT peptide array binding signal intensity
LPPPPPPPPPPPLPQ	≤ 0
KKIRLIFTYPSTVGR	49

Target: AgAbp1
Assay: as above
How it was run: as §1

Binder	SPOT peptide array binding signal intensity
KKIRLIFTYPSTVGR	11

Target: AgBbc1
Assay: as above
How it was run: as §1

Binder	SPOT peptide array binding signal intensity
KKIRLIFTYPSTVGR	22.8

Target: AgBem1-D1
Assay: as above
How it was run: as §1

Binder	SPOT peptide array binding signal intensity
KKIRLIFTYPSTVGR	241

Target: AgBzz1-D1
Assay: as above
How it was run: as §1

Binder	SPOT peptide array binding signal intensity
KKIRLIFTYPSTVGR	22.5

Target: AgBzz1-D2
Assay: as above
How it was run: as §1

Binder	SPOT peptide array binding signal intensity
KKIRLIFTYPSTVGR	50

Target: AgCyk3
Assay: as above
How it was run: as §1

Binder	SPOT peptide array binding signal intensity
KKIRLIFTYPSTVGR	49

Target: AgFus1
Assay: as above
How it was run: as §1

Binder	SPOT peptide array binding signal intensity
KKIRLIFTYPSTVGR	2480

Target: AgHof1
Assay: as above
How it was run: as §1

Binder	SPOT peptide array binding signal intensity
KKIRLIFTYPSTVGR	47

Target: AgHse1
Assay: as above
How it was run: as §1

Binder	SPOT peptide array binding signal intensity
KKIRLIFTYPSTVGR	1210

Target: AgLsb1
Assay: as above
How it was run: as §1

Binder	SPOT peptide array binding signal intensity
KKIRLIFTYPSTVGR	58.8

Target: AgLsb4
Assay: as above
How it was run: as §1

Binder	SPOT peptide array binding signal intensity
KKIRLIFTYPSTVGR	577

Target: AgMyo5
Assay: as above
How it was run: as §1

Binder	SPOT peptide array binding signal intensity
KKIRLIFTYPSTVGR	2.5

Target: AgNbp2
Assay: as above
How it was run: as §1

Binder	SPOT peptide array binding signal intensity
KKIRLIFTYPSTVGR	688

Target: AgRvs167
Assay: as above
How it was run: as §1

Binder	SPOT peptide array binding signal intensity
KKIRLIFTYPSTVGR	6.17

Target: AgSho1
Assay: as above
How it was run: as §1

Binder	SPOT peptide array binding signal intensity
KKIRLIFTYPSTVGR	426

Target: AgSla1-D1-D2
Assay: as above
How it was run: as §1

Binder	SPOT peptide array binding signal intensity
KKIRLIFTYPSTVGR	428

Target: AgSla1-D3
Assay: as above
How it was run: as §1

Binder	SPOT peptide array binding signal intensity
KKIRLIFTYPSTVGR	4.5

Target: CaAbp1-D1
Assay: as above
How it was run: as §1

Binder	SPOT peptide array binding signal intensity
KKIRLIFTYPSTVGR	504

Target: CaAbp1-D2
Assay: as above
How it was run: as §1

Binder	SPOT peptide array binding signal intensity
KKIRLIFTYPSTVGR	268

Target: CaBbc1
Assay: as above
How it was run: as §1

Binder	SPOT peptide array binding signal intensity
KKIRLIFTYPSTVGR	86.8

Target: CaBem1-D1
Assay: as above
How it was run: as §1

Binder	SPOT peptide array binding signal intensity
KKIRLIFTYPSTVGR	73.5

Target: CaBzz1-D1
Assay: as above
How it was run: as §1

Binder	SPOT peptide array binding signal intensity
KKIRLIFTYPSTVGR	142

Target: CaBzz1-D2
Assay: as above
How it was run: as §1

Binder	SPOT peptide array binding signal intensity
KKIRLIFTYPSTVGR	99.2

Target: CaCyk3
Assay: as above
How it was run: as §1

Binder	SPOT peptide array binding signal intensity
KKIRLIFTYPSTVGR	118

Target: CaFus1
Assay: as above
How it was run: as §1

Binder	SPOT peptide array binding signal intensity
KKIRLIFTYPSTVGR	4650

Target: CaHof1
Assay: as above
How it was run: as §1

Binder	SPOT peptide array binding signal intensity
KKIRLIFTYPSTVGR	2.25

Target: CaHse1
Assay: as above
How it was run: as §1

Binder	SPOT peptide array binding signal intensity
KKIRLIFTYPSTVGR	282

Target: CaLsb1
Assay: as above
How it was run: as §1

Binder	SPOT peptide array binding signal intensity
KKIRLIFTYPSTVGR	79.2

Target: CaLsb4
Assay: as above
How it was run: as §1

Binder	SPOT peptide array binding signal intensity
KKIRLIFTYPSTVGR	354

Target: CaMyo5
Assay: as above
How it was run: as §1

Binder	SPOT peptide array binding signal intensity
KKIRLIFTYPSTVGR	77.2
